Results on 40 sequences are retold here after the supplement of paper PMC6555819.

For this assay, the system named is RXRa DBDmut IVT, anti-RXR (DBD mutation: RXRa K156A/R161A, NR concentration 90 nM). The assay is described as follows: PBM binding z-score (relative to random genomic background probes); higher = stronger binding; sequences stand for … in GC…GCGATTGACAGCGTAGAATGAAGG
In short, it runs like this: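 Binding z-scores take random background probes as their reference. They come from custom Agilent 4×180K protein-binding microarrays incubated 1 h with ligand-free nuclear receptor dimers, with antibodies against each partner (one per run) detecting binding. Scanned fluorescence was regression-normalized.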
Sequence ACTAGCAGGCCACGGGTCACTCAAGATTAGTCCG yielded a PBM binding z-score of 0.0998.
Take CCGACTGGGGCAAAGGTGACCATACTCAGTACGA: the PBM binding z-score is -0.244.
In turn, TGAATGAGGCTAAAGATCAGGGAACGTGGCGTCG had a PBM binding z-score of -0.642.
The value for TCTTGCAGATCAACAGGAGGTTAAGAAAGATCGA was 0.162.
Next, TAGCCTAGGTCACGCGGGCCAGTATAGTGTCGGC: 0.633; GATACAGGGTCAAGGCCAGAGTGCGCGTATTGAT: 2.42; TCATAGAGGTAAATGCTAGGTGAAAGTCCGATCT: 0.932.
TCTCGGAGGATACGAAAGGTCAGAGCTCGACATC had a PBM binding z-score of 0.587.
Take ATACCAAGGTGATCGTGAGGTAGTTGATACTAAC: the PBM binding z-score is -0.401.
The value for ATCTCTAGGCAAGACTCAGTTCAGTGAAGAACGC was 0.109; that for GTACCAAGGTGAGTAGGTCGTTGATGAGTAGGCG was -0.673; that for CCTCGGAGGACAACAGGAGGTCAGAGCGGCCAGA was 0.253.
Turning to TCTGGTAGATCAATAGAGGTTAAGAAAGTGCGCT, the PBM binding z-score was 0.698.
The sequence GCGACTGGGGCAAAGCAGGTTACAATAAGGTTGG returned a PBM binding z-score of -0.0572.
CCGACTGGGGCATAAGGTTACCACAAGCCAGCCC showed a PBM binding z-score of -0.196.
Next, ATATGTAGGTTAAGGGTCATACAGGTTGGTTCGC: 2.4; ACTATTAGTTGACTAAGGGCAACCGATACGACGC: 0.698.
Next, TCTTGTAGATCAACACGAGGTTAAGAAAGATCGA: 0.555.
Next, TCGAGTAGCTTAGGGGCATTCAGAATGGCGTCGA: 0.27; TCAATGAGGTTATAAGATCAGGGAACGTTGCAAA: 1.75.
CCTACTGGGCCACGAAAGGTCATTGTTTCAGTGA registered a PBM binding z-score of 0.971.
For GATACAGGGCCAGCTAGAGGCCAGAGTATGGAAA, the PBM binding z-score was -1.03.
As to GCTATTAGTTGAAAGGGCAACCTAATGATTCTCG, the PBM binding z-score came to 0.966.
ATATGTAGGTTATCGGGTCATTCAGTTTGCGCAT came in with a PBM binding z-score of 1.87.
Consider CGTCCAAGGTCAGAGCGGTCAGTGAATGCCGAGT, for which the PBM binding z-score was 2.61.
For the sequence TTACCAAGGTGAGCTGAGGTCGTTGTTCCAACTC, the PBM binding z-score was 0.437.
The value for CCAGCCAGGTGAGAAGGTAACTCAGCCTCGATTA was -0.801.
CCTAGCAGGCCAATCTGGCTCACTCAAGGCTTGA gave a PBM binding z-score of -0.298.
As to CTTTACGGGTCACTCCAGGTTATAGCATCGGAGT, the PBM binding z-score worked out at 2.29.
The value for CAAACTCGGTCACGAAAGGTCAAAGTCGAATGAC was 1.9; that for CTCGAAAAGTCGGTTGAGGTGAGTATACGGATAA was -0.0991.
In the case of CGGCCAAGGTCAGAGAGGTCAGTGAATGCCGAGT, the PBM binding z-score was found to be 3.44.
CCTACTGGGCCAAGGTGATTGATCAGTCAAAGCA had a PBM binding z-score of -1.43.
Take TATACAGGGTCAAAGGCCAGACTACGAATGTCGA: the PBM binding z-score is 3.01.
Sequence ATAATGAGGTTATTAAGATCAGGGAATTGCGGTC registered a PBM binding z-score of 2.09.
Next, GCTGCTAGGTAAACTGATGGTCAGCTAAAGCTCG: -0.0334; AGAATGAGGTTATTAAGACCAGGGAATTGCGGTC: 1.64.
Next, ATCTCCAGGTAAGACTCAGTTCAGTGAAGAACGC: 0.412.
Take CCAGACAGGTGAAAGGTAATTCAGTCTGGTACGC: the PBM binding z-score is -0.17.
CTAACTAGGTCAAGAGGTCAAAGTCCGCTTCCCG yielded a PBM binding z-score of 2.89.
